In PubChem BioAssay (NCI) one finds growth data, which are given here for twelve molecules.

“And” between values parts separate entries of the source, which are not always exact repeats. Equal entries are not always repeated. This is part of a sample that, as a whole, favours compounds with a hit. Of some 83,000 tested, about 20% had one in any assay.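 The endpoint reported here, percent growth, reads 100 for growth as untreated, 0 for no net growth and -100 for all cells dead.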 Unmarked numbers belong to inactive results. The source made the active and inactive calls. Rule for the calls: active = growth percent below 10; inactive = the rest.

Holding throughout (assay): NCI-60 one-dose screen, 48 h (100 = growth as untreated, 0 = no growth, -100 = all killed)
Assay [1] concerns DU-145 prostate. Particulars: 10 µM unless noted.
Assay [2] deals with K-562 leukemia. Particulars: 10 µM unless noted.
Assay [3] concerns MALME-3M melanoma. Particulars: 10 µM unless noted.
The test system of assay [4] is MDA-MB-231 breast. Particulars: 10 µM unless noted.
Assay [5] has as its system RXF 393 renal. Particulars: 10 µM unless noted.
The subject of assay [6] is SF-268 CNS. Particulars: 10 µM unless noted.
Assay [7] relates to SF-295 CNS. Particulars: 10 µM unless noted.
Assay [8] has as its system SF-539 CNS. Particulars: 10 µM unless noted.
The subject of assay [9] is UACC-257 melanoma. Particulars: 10 µM unless noted.
Assay [10] concerns M14 melanoma. Particulars: 10 µM unless noted.
Assay [11] concerns HCT-15 colon. Particulars: 10 µM unless noted.
Assay [12] concerns HT29 colon. Particulars: 10 µM unless noted.
Assay [13] concerns SNB-75 CNS. Particulars: 10 µM unless noted.
Assay [14] deals with SNB-19 CNS. Particulars: 10 µM unless noted.
Assay [15] concerns U251 CNS. Particulars: 10 µM unless noted.
For assay [16], the system named is PC-3 prostate. Particulars: 10 µM unless noted.
The subject of assay [17] is SK-MEL-5 melanoma. Particulars: 10 µM unless noted.
For assay [18], the system named is UACC-62 melanoma.
Assay [19] relates to LOX IMVI melanoma. Particulars: 10 µM unless noted.
The subject of assay [20] is SK-MEL-28 melanoma. Particulars: 10 µM unless noted.

Regarding `Cc1ccc(S(=O)(=O)c2ccccc2)cc1`, the growth in assay [1] was 26.3%; in [2], 23.2%; in assay [3] it was 66.6%; in [4], 50%; in assay [5], 39.3%; in [6], 47.9%. Also, the growth was 2.7% (active) in assay [7]; 28.7% in assay [8]; 8.5% (active) in assay [9]; 15.4% in assay [10]; 30.5% in assay [11]; 6.22% (active) in assay [12]. The growth in assay [13] was -19.3% (active); in [14], 43.4%; in assay [15], 17.2%; in assay [16], 30.7%; in [17] it was 23.7%; in [18] (10 µM unless noted), 63.4%. Moreover, the figures for the growth in assay [19] and in assay [20] were 21% and 59.6%, respectively.
As for `CC[C@H](CC[C@@H](C)[C@H]1CC[C@H]2[C@@H]3CC=C4C[C@@H](O)CC[C@]4(C)[C@H]3CC[C@]12C)C(C)C`, the growth in [1] is 114% and 103%; in assay [2], 106%; in assay [3], 106% and 104%; in [4], 115% and 97.9%; in [5] it was 104%; in [6], 101% and 97.6%. For the same molecule, the growth was 98.3% and 101% in [7]; 92.2% and 99.1% in assay [8]; 97.5% in assay [9]; 103% and 106% in assay [10]; 80.9% and 102% in [11]; 101% and 109% in assay [12]. Further, the growth is 81.3% and 101% in [13]; 99.5% and 98.1% in [14]; 90.3% and 104% in assay [15]; 106% and 98.2% in assay [16]; 95.2% and 105% in assay [17]; 96% and 101% in [18] (10 µM unless noted). In addition, the growth in assay [19] was 92.6% and 101%; in [20], 99.9% and 103%.
For `O=C1c2c(O)ccc(O)c2C(=O)c2c(NCCNCCO)ccc(NCCNCCO)c21`, the growth in assay [1] is -36.8% (active) and -51.3% (active); in [2] it was -5.45% (active) and -77.6% (active); in assay [3], -64.6% (active) and -88.2% (active); in assay [4], -84.3% (active) and -77.3% (active); in assay [5], -86.4% (active) and -68.9% (active); in assay [6], -73% (active) and -80% (active). For the same molecule, the growth is -37.8% (active) and -39.6% (active) in assay [7]; -38.4% (active) and -84% (active) in assay [8]; -4.02% (active) and -47.7% (active) in assay [9]; -79.7% (active) and -97.7% (active) in assay [10]; -14.2% (active) and 3.08% (active) in [11]; -59.8% (active) and -43.2% (active) in assay [12]. The growth in assay [13] was -90.4% (active); in [14], -40.6% (active) and -58.3% (active); in assay [16], -28% (active) and -55.3% (active); in assay [17], -100% (active); in assay [18] (10 µM unless noted), -91.9% (active) and -86.7% (active); in assay [19], -66.4% (active) and -76.2% (active).
With `Cc1cc(-c2cc(C)c(O)c(C)c2)cc(C)c1O`, the growth is 104% in assay [1]; 31.9% in assay [2]; 75% in assay [3]; 75.6% in [4]; 63.5% in assay [5]; 92.9% in assay [6]. In addition, the growth in assay [7] is 86.1%; in assay [8], 84.9%; in [9], 92%; in assay [10], 71.6%; in [11], 70.8%; in assay [12], 96.1%. For the same molecule, the growth is 65% in assay [13]; 83.8% in [14]; 88.6% in assay [15]; 80.9% in [16]; 73.9% in assay [17]; 62.8% in [18] (10 µM unless noted). The results for the growth in [19] and in assay [20] were 76.8% and 88%, respectively.
For the molecule `O=c1n(CC2CO2)c(=O)n(CC2CO2)c(=O)n1CC1CO1` (centres undefined), the growth in assay [1] was 25.7%; in assay [2] it was 81.3%; in assay [3] it was 70.7%; in assay [4], 107%; in assay [5], 64.2%; in assay [6] it was 47.9%. Further, the growth in assay [7] is 13.9%; in [8], 28.6%; in assay [9], 61.4%; in assay [10], 61.9%; in assay [11], 75.9%; in [12], 70.3%. The growth in [13] is 66.3%; in assay [14], 83.9%; in assay [16], 71.4%; in [17], 86.7%; in assay [18] (10 µM unless noted), 66%; in assay [19], 54.5%. Besides, the growth in assay [20] was 88.7%.
On to `CN1CNC(=O)NC1`, for which the growth in assay [1] is 118% and 106%; in [2], 112% and 86%; in assay [3], 120% and 96%; in assay [4], 119% and 102%; in [5] it was 102% and 106%; in assay [6] it was 111% and 103%. In addition, the growth in assay [7] is 96.5% and 104%; in assay [8] it was 111% and 98.4%; in [9], 111% and 86.9%; in [10] it was 97.2% and 106%; in assay [11] it was 109% and 101%; in [12], 101%. Also, the growth is 94.8% and 110% in [13]; 109% and 103% in [14]; 94% and 87.2% in assay [16]; 113% and 95.9% in assay [17]; 111% and 107% in [18] (10 µM unless noted); 99.6% and 95.4% in assay [19]. In assay [20], the growth is 113% and 118%.
Regarding `O=[N+]([O-])c1cccc(SSc2cccc([N+](=O)[O-])c2)c1`, the growth is 112% in [1]; 94.3% in assay [2]; 97.2% in assay [3]; 95.4% in assay [4]; 123% in assay [5]; 106% in assay [6]. Besides, the growth in assay [7] was 108%; in assay [8], 102%; in assay [9], 110%; in assay [10] it was 94.2%; in [11] it was 91.9%; in assay [12] it was 102%. The growth in assay [13] was 102%; in assay [14], 91.1%; in assay [15], 99.2%; in assay [16] it was 82.6%; in [17], 99.4%; in assay [18] (10 µM unless noted) it was 94.2%. Moreover, the growth is 100% in assay [19] and 110% in assay [20].
In the case of `CC1(C)COC(=S)N1`, the growth in assay [1] is 114%; in assay [2], 91.7%; in [3], 104%; in assay [4], 96.5%; in assay [5], 98.8%; in [6] it was 107%. For the same molecule, the growth in [7] was 98.4%; in assay [8], 107%; in [9], 99.6%; in [10], 101%; in [11] it was 103%; in assay [12], 104%. Besides, the growth is 87.4% in [13]; 107% in [14]; 101% in [15]; 100% in assay [16]; 112% in assay [17]; 93% in assay [18] (10 µM unless noted). Besides, the growth was 99.9% in assay [19] and 104% in [20].
In the case of `CCc1cc(C)cc(O)c1`, the growth in assay [1] was 122%; in [2], 100%; in [3], 112%; in assay [4], 112%; in assay [5] it was 94.4%; in assay [6] it was 124%. In addition, the growth in assay [7] was 116%; in [8], 128%; in assay [9], 96.1%; in assay [10], 103%; in [11] it was 111%; in assay [12], 99.4%. The growth in assay [13] was 98%; in assay [14] it was 103%; in assay [15], 96%; in assay [16], 97.1%; in assay [17] it was 105%; in assay [18] (10 µM unless noted) it was 108%. In addition, the growth in assay [19] was 105%; in [20], 111%.
For `C#CCOC(=O)Nc1ccccc1`, the growth in assay [1] is 106%; in assay [2], 96.9%; in [3], 115%; in [4], 116%; in assay [5] it was 124%; in assay [6], 105%. Besides, the growth in [7] was 107%; in assay [8], 97.5%; in [9], 93.7%; in assay [10], 103%; in [11] it was 99.6%; in assay [12] it was 112%. In addition, the growth in assay [13] is 91.2%; in assay [14] it was 111%; in [16], 96.7%; in assay [17], 103%; in [18] (10 µM unless noted), 104%; in assay [19], 99.2%. In addition, the growth in assay [20] is 103%.
As for `CC(C)(O)C(=O)O`, the growth in [1] is 94.5%; in [2], 123%; in assay [3], 88.4%; in [4], 86.4%; in assay [5], 113%; in assay [6], 103%. Also, the growth in assay [7] was 103%; in assay [8], 101%; in assay [9] it was 99.8%; in assay [10] it was 101%; in [11] it was 105%; in assay [12], 104%. Moreover, the growth in assay [13] was 94.6%; in [14], 103%; in assay [15], 97.9%; in [16] it was 98.2%; in assay [17], 103%; in assay [18] (10 µM unless noted), 103%. The growth in assay [19] was 101%; in assay [20], 104%.
On to `COc1ccc2cc1Oc1ccc(cc1)C[C@H]1c3cc(c(OC)cc3CCN1C)Oc1c(OC)c(OC)cc3c1[C@H](C2)N(C)CC3`, for which the growth in assay [1] was 53.1%; in assay [2], -75.4% (active); in assay [3], 16.3%; in assay [4], 8.45% (active); in assay [5], 47.2%; in assay [6], 78.2%. In addition, the growth in [7] is 71.8%; in [8], -74.4% (active); in assay [9], 46.2%; in assay [10], -78.8% (active); in assay [11] it was 3.41% (active); in assay [12], -32.7% (active). For the same molecule, the growth was -7.64% (active) in [13]; 57.7% in assay [14]; 28.8% in [16]; 21.1% in assay [17]; 103% in assay [18] (10 µM); 80.7% and 64.2% in [18] (100 µM). Also, the growth in assay [19] is -43.7% (active).
